Potency data for 38 compounds are collected here from PubChem BioAssay AID624116 (National Center for Advancing Translational Sciences (NCATS), 2012).

Results filed as inconclusive are left out. Entries that show only a call come without a potency. The source made the active and inactive calls. Calls come from the whole dose curve; as a rule, active = well fitted activation curve with a large enough effect; inconclusive = small, poorly fitted or top-dose-only effect; inactive = no such curve, though single readings can be large or run the other way.
Potency is the fitted concentration of half-maximal effect.

The test can be described thus: qHTS Assay for Rab9 Promoter Activators: Hit Validation Using Renilla Luciferase Read-Out for Rab9. The conditions noted are these: Huh7 Rab9 promoter Renilla luciferase reporter, 24 h; series mostly up to 76.9 µM. The gist of the method: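 Luciferase reporter read-out: promoter activation measured by luminescence after 10 min with detection reagent at room temperature. Cells were Huh7 with a stable promoter-luciferase construct, treated 24 h at 37 deg C.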
In the case of `CC1(C)CC(=O)c2c(O)c(-c3ccccc3)c(=O)n(-c3ccccc3)c2C1`, the Potency entry was “inactive”.

With `Cc1ccc(S(=O)(=O)/N=C2\C=C(Nc3cccc(C(=O)O)c3)C(=O)c3ccccc32)cc1`, the Potency result is “inactive”.

On to `Nc1ccc(C(=O)Nc2ccccc2N)cc1`, for which the Potency is 16.4 µM (active).

Turning to `COCCNC(=O)CN1C(=O)NC(c2ccccc2)(c2ccccc2)C1=O`, the Potency result is “inactive”.

Consider `CCN(CC)S(=O)(=O)c1ccc(NCc2ccccn2)nc1`, for which the Potency entry was “inactive”.

For the compound `Cc1cccc(C)c1NC(=O)Nc1cccs1`, the Potency result is “inactive”.

As for `CCOC(=O)c1csc(COc2ccc(OC)cc2)n1`, the Potency entry is “inactive”.

In the case of `O=C(CSc1nnc(-c2csc3c2CCCC3)o1)Nc1ccccc1`, the Potency result is “inactive”.

Take `CCCOP(=O)(c1ccc(N(C)C)cc1)C(O)c1cccnc1` (stereo not drawn): the Potency result is “inactive”.

Regarding `O=C(NNC(=O)C1COc2ccccc2O1)c1ccccc1O` (stereo not drawn), the Potency result is “inactive”.

Turning to `O=C(CSc1nnc(-c2ccccc2)o1)Nc1ccccc1F`, the Potency entry is “inactive”.

Consider `COCC1CCN(C(=O)c2ccc3oc(Cc4ccccc4)nc3c2)C1` (stereo not drawn), for which the Potency entry is “inactive”.

With `CC1CCCN(C(=S)Nc2ccc(Nc3ccccc3)cc2)C1` (stereo not drawn), the Potency result is “inactive”.

In the case of `COc1ccccc1NC(=S)NCc1ccc(Cl)cc1`, the Potency entry is “inactive”.

As to `COc1ccc(/C=C\c2onc(C)c2S(=O)(=O)N2CCC(C(=O)NCCC(C)C)CC2)cc1`, the Potency entry was “inactive”.

Consider `O=C(CSc1ncccn1)Nc1cccc2ccccc12`, for which the Potency result is “inactive”.

Turning to `COCCSc1ncnc2c1oc1nc3c(cc12)COC(C)(C)C3`, the Potency entry is “inactive”.

Turning to `Cc1ccc(C(=O)c2cncc(Br)c2)cc1`, the Potency result is “inactive”.

As for `O=C(CCCOc1ccc(Cl)cc1)N1CCCCC1`, the Potency entry is “inactive”.

As for `Cc1ccc(C(=O)NC2CCN(CC(=O)Nc3c(C)cc(C)cc3C)CC2)cc1`, the Potency entry was “inactive”.

In the case of `Cc1ccc(C(=O)c2cn[nH]c2-c2ccccc2O)cc1`, the Potency entry was “inactive”.

`NC(=O)COC(=O)c1ccc2noc(-c3ccccc3)c2c1`: the Potency entry is “inactive”.

Regarding `Cc1ccc(N(O)C(=O)NCCCCNC(=O)N(O)c2ccc(C)cc2)cc1`, the Potency result was “inactive”.

`O=C(O)CSc1nnc(-c2ccncc2)n1CCc1ccccc1`: the Potency entry is “inactive”.

As for `CCOC(=O)c1ccc(-c2nnc(-c3ccc(Cl)cc3Cl)o2)cc1`, the Potency entry was “inactive”.

Regarding `Cc1ccc(C(=O)Nc2ccc(N3CCN(C)CC3)nc2)cc1`, the Potency entry is “inactive”.

On to `Cc1cc(C)c2c(N)c(C(=O)Nc3ccc([N+](=O)[O-])cc3)sc2n1`, for which the Potency entry was “inactive”.

Regarding `COC(=O)c1ccc(NC(=O)c2ccc3nc(C)sc3c2)cc1`, the Potency entry was “inactive”.

As to `COc1ccc(-c2cc(C(=O)Nc3ccccc3F)on2)cc1`, the Potency result is “inactive”.

As for `CC(=O)NC(=S)Nc1ccc2oc(-c3cc(F)c(F)cc3Cl)nc2c1`, the Potency result was “inactive”.

For `Cc1ccc(NC(=O)c2c(O)c3ccccc3n(C)c2=O)nc1`, the Potency result was “inactive”.

As for `CCOC(=O)C1(Cc2cccc(Cl)c2)CCCN(C(=O)CCSC)C1` (stereo not drawn), the Potency result was “inactive”.

Turning to `NCCOc1ccccc1-c1ccccc1`, the Potency result is “inactive”.

Consider `N#C/C(=C\c1ccc[nH]1)C(=O)Nc1ccccc1Cl`, for which the Potency was 23.2 µM (active).

Turning to `Cc1ccc(NC(=O)Nc2cccc3ccccc23)cc1`, the Potency result is “inactive”.

Consider `O=C(C[N+]1(CC#Cc2ccccc2)CCCCC1)c1ccccc1`, for which the Potency result was “inactive”.

Regarding `O=C(Nc1ccc(-c2nc3cccnc3s2)cc1)c1ccc(Cl)nc1`, the Potency result is “inactive”.

Turning to `CC1CN(C(=O)c2ccncc2)CC(C)O1` (stereo not drawn), the Potency entry was “inactive”.
